For 22 compounds, Potency and activity change, negative = inhibition results are on record in PubChem BioAssay (NCATS).

Records with an inconclusive call do not appear. Values without a mark were called inactive. Active and inactive are the calls of the source. Unless noted, calls come from the whole dose curve.

The first test can be described thus: Cell Viability - SK-N-SH (AID 435). Note: potency is the fitted concentration of half-maximal effect. The note with it: SK-N-SH neuroblastoma cell viability qHTS. The essentials:
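qHTS cytotoxicity: CellTiter-Glo ATP luminescence after 40 h compound exposure of human neuroblastoma SK-N-SH cells at 37 °C. AC50 derived by Hill-equation fitting, with DMSO as basal and 100 uM tamoxifen as full inhibition.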
Background: In qHTS, concentration-response curves come from the screen itself.
Take `Cc1cc2nc3c(=O)[nH]c(=O)nc-3n(C[C@H](O)[C@H](O)[C@H](O)CO)c2cc1C`: the Potency was more than 92 µM. The same measure, in the same setting: the same measure for `Cc1c(O)cccc1C(=O)N[C@@H](CSc1ccccc1)[C@H](O)CN1C[C@H]2CCCC[C@H]2C[C@H]1C(=O)NC(C)(C)C`: 24.5 µM (active); for `COc1ccccc1O`: more than 92 µM. Consider `NCCNCCNCCNCCN`, for which the Potency was more than 92 µM. Take `NCCNCCNCCN`: the Potency is more than 92 µM. Still for that read-out and setting: the same measure for `O=C1O[C@H]([C@@H](O)CO)C(O)=C1O`: more than 92 µM; for `Cc1cc(CC(=O)O)n(C)c1C(=O)c1ccc(Cl)cc1`: more than 92 µM. Turning to `CCCCCCCCCCCCOS(=O)(=O)O`, the Potency is more than 92 µM. Turning to `CC1(C)[C@@H]2CC[C@@]1(C)C(=O)C2`, the Potency is more than 92 µM. The same measure, in the same setting: the same measure for `NC(=O)N/N=C/c1ccc([N+](=O)[O-])o1`: more than 92 µM. As to `Nc1ccc(S(=O)(=O)Nc2nccs2)cc1`, the Potency was more than 92 µM.

Regarding `NC(=O)c1ncn([C@@H]2O[C@H](CO)[C@@H](O)[C@H]2O)n1`, the Potency is more than 92 µM. For the compound `CCCCOC(=O)c1ccc(O)cc1`, the Potency was more than 92 µM. As to `CC12CCC(CC1)C(C)(C)O2`, the Potency is more than 92 µM.

On to `[Cl][In]([Cl])[Cl]`, for which the Potency was more than 92 µM. For the compound `C[C@]12C[C@H](O)[C@H]3[C@@H](CCC4=CC(=O)CC[C@@]43C)[C@@H]1CC[C@@H]2C(=O)CO`, the Potency is more than 92 µM. `O=C1c2c(O)cccc2Cc2cccc(O)c21`: the Potency is more than 92 µM.

A further test in a line: NFAT Signaling Pathway (AID 444; active = well fitted curve in either direction with a large enough effect, not every such curve was filed as active;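 note: carbachol stimulus at about its EC50 of 1 µM final; % is set by controls: 0 for no effect and ±100 for the full control effect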). The settings on record: Jurkat NFAT-bla M1, carbachol, beta-lactamase ratio, 5 h; at 17.2 µM (top of the series). The essentials: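 Jurkat cells carrying an NFAT-driven β-lactamase reporter and co-transfected muscarinic M1 receptor were treated with compound plus carbachol (1 uM final, an EC50 level) for 5 h at 37 °C. CCF4 loading followed for 1 h at RT; 460/530 nm ratio gave %activity.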
As to `NS(=O)(=O)c1cc2c(cc1C(F)(F)F)NC(Cc1ccccc1)NS2(=O)=O` (stereo not given), the activity change, negative = inhibition was 0.596%. Still for that read-out and setting: the same measure for `C[C@]12CC[C@@H]3c4ccc(O)cc4CC[C@H]3[C@@H]1CCC2=O`: -19.8%. The same measure, in the same setting: the same measure for `CN(C)CCC=C1c2ccccc2CCc2ccccc21`: -80% (active); for `Nc1ccc(S(=O)(=O)Nc2nccs2)cc1`: 2.2%. For `CCCCOC(=O)c1ccc(O)cc1`, the activity change, negative = inhibition is -15%. `CCOc1ccc2ccccc2c1C(=O)N[C@@H]1C(=O)N2[C@@H]1SC(C)(C)[C@@H]2C(=O)O`: the activity change, negative = inhibition is 1.54%.

In the case of `C[C@H](N)[C@H](O)c1cccc(O)c1`, the activity change, negative = inhibition is -4.86%. Same read-out and setting: with `C[C@]12C[C@H](O)[C@H]3[C@@H](CCC4=CC(=O)CC[C@@]43C)[C@@H]1CC[C@@H]2C(=O)CO` the figure was 2.08%.
